# Measurements taken from the supplement of paper PMC10338343.
# ± gives the standard deviation.
# Tested on: MILI (PIWIL2) piRISC loaded with piRNA #1 (26 nt)
# Assay: pre-steady-state target cleavage rate (min^-1); guide: piRNA #1 5'p-UGAGGUAGUAGGUUGUAUAGUAUCCA; MIWI and MILI are mouse PIWI proteins and EfPiwi is from a freshwater sponge; tags in brackets are library labels; higher = faster piRNA-guided slicing of the target
# Settings: auxiliary factor: 500 nM mouse GTSF1
# In short: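 At 33 °C in HEPES–potassium acetate buffer, a transcribed, DNA-blocked target RNA library […] was exposed for 0–8 or 0–960 min to 1 nM active affinity-purified piRISC carrying a single synthetic guide, with or without 500 nM GTSF1 partner protein. Uncleaved targets were sequenced and normalised to depth and to weakly complementary targets. With three trials pooled and k3 capped at 0.0001 min^-1, a burst-and-steady-state fit produced the pre-steady-state cleavage rate.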
# 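Further: 1 nM active piRISC with 0.1 nM target library at 33 °C single turnover.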
row,Sequence,pre-steady-state target cleavage rate
1,GGAGACCUAUGAUUACAUCCUACUACCUGA,0.0052 ± 0.0025
2,GGAGACCUAUGAAUACAAGCAACUACCUCA,0.00265 ± 0.0026
3,GGAGAGGAUACUUUACUACCUACUACCUCA,0.161 ± 0.011
4,GGAGACCAUACUUUACAACCUUCUACCUCA,0.0105 ± 0.0033
5,GGAGACGAUACUUUACUACCUACUACCUCA,0.179 ± 0.012
6,GGAGACCUAUCUAUUCAUCCUACUACCUCA,0.172 ± 0.021
7,GGAGACCUAUCUAUUCAACCUACUAGCUCA,0.0826 ± 0.014
8,GGAGACCUAUGUAUAACAACCUACUACCUCA,0.0151 ± 0.0041
9,GGAGACCUAUGAUAUGUUCCUACUUACCUCA,< 0.0001
10,GGAGACCUUACUAUACAACCUACUACGACA,0.119 ± 0.021
11,GGAGACCUAUGAAUACAACCUACUACGUCA,0.00355 ± 0.0021
12,GGAGACCUAUGAUAUGUACCUUCAACCUCA,< 0.0001
13,GGAGACCUAUGUAUACAUCCUACAACCUCA,0.114 ± 0.014
14,GGAGUGGAUUCUUUACAACCUACUACCUCA,0.16 ± 0.0093
15,GGAGACCUUACUAUACAACCUAUCUACCUCA,0.0976 ± 0.011
